Test results reported in PubChem BioAssay AID1508602 (The Scripps Research Institute Molecular Screening Center, 2020).
Among all 650,000 compounds or so, about 6,800 (1%) were called active. The entries come from a sample that favours actives as a whole. A number with no mark means an inactive call. Cut-off read from the data, not from the text of the source: active = activation above about 4.9%; inactive = the rest.

Each compound was assayed against G-protein coupled receptor 151 (Homo sapiens) (UniProt Q8TDV0) (assay: activates the human receptor GPR151, primary screen, cell-based, PathHunter beta-arrestin, luminescence (AID 1508602;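 note: 0% = median of compound wells and 100% = cells with positive control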)). Settings: PathHunter beta-arrestin GPR151 cells, at 11.2 µM, active compounds read high.
Sequence of G-protein coupled receptor 151 (Homo sapiens) (Q8TDV0 whole entry, looked up): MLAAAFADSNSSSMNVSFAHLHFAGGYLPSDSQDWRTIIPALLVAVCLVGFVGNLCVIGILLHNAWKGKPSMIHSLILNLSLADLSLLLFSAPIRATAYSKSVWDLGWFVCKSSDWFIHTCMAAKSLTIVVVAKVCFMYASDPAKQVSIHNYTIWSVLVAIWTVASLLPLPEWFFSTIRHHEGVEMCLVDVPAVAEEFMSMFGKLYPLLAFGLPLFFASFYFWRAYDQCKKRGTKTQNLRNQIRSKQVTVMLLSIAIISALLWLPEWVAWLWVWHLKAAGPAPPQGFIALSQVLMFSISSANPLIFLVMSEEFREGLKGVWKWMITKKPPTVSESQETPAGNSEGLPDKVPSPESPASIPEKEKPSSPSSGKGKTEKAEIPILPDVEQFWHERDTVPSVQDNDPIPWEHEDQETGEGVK

First: COC(=O)c1cccc(-n2c3nc(=O)[nH]c(=O)c-3cc3ccccc32)c1
Second: Cc1cccc(NC(=O)CCn2c(=O)oc3ccccc32)c1
The activation of the first is lower: -0.76% for the first, -0.466% for the second.

First: CC(C)CC(=O)Nc1ccc(NC(=O)CC(C)C)c(Cl)c1
Second: CCOC(=O)Cc1csc(NC(=O)c2ccc(NC(=O)CC)cc2)n1
The activation of the first is higher: 0.466% for the first, -0.289% for the second.

First: CC(=O)c1cccc(-c2nc(NCCOc3ccccc3)c3ncn(-c4ccccc4)c3n2)c1
Second: Cc1nn(C)c(C)c1-c1nc(Nc2ccc(Oc3ccccc3)cc2)c2ncn(-c3ccsc3)c2n1
The activation of the first is higher: 0.401% for the first, 0.158% for the second.

Compared with CCOC(=O)C1=C(C)N=c2s/c(=C\c3ccc(OC)c(Br)c3)c(=O)n2C1c1ccc2c(c1)OCO2 (configuration not stated), CCOC(=O)C1=C(C)N=c2s/c(=C\c3cccc(OC)c3OCC)c(=O)n2C1c1ccccc1OC(C)C (configuration not stated) is lower in activation: 3.22% for the first, 2.86% for the second.

Going from CCCc1c(C)nc2c(C(=O)NC3CCCCCCC3)c[nH]n2c1=O to COc1cc([N+](=O)[O-])ccc1NC(=O)N1CCN(C2CCCCC2)CC1, the activation falls from 1.02% to -0.0069%.

Going from CC(=O)COC(=O)CNC(=O)c1ccc(Cl)cc1 to C/C(=N\NC(=O)CCC(=O)N/N=C(\C)c1ccc(Cl)cc1)c1ccc(Cl)cc1, the activation rises from -1.71% to 0.378%.

Going from Cc1nn(CC(=O)N(CC2CCCO2)C2CCS(=O)(=O)C2)c(C)c1[N+](=O)[O-] (configuration not stated) to O=C(C(Cc1ccccc1)N1C(=O)C2C3CCC(C3)C2C1=O)N1CCOCC1 (configuration not stated), the activation rises from 0.461% to 0.906%.

First: O=C(c1cn[nH]c1-c1ccc([N+](=O)[O-])cc1)N1CCOCC1
Second: O=C(C(Cc1ccccc1)N1Cc2ccccc2C1=O)N1CCOCC1 (configuration not stated)
The activation of the first is higher: -0.121% for the first, -0.15% for the second.

First: S=C(NCc1ccccc1)NCc1nc2ccccc2[nH]1
Second: O=C1CCC(CCNCc2ccccc2)N1CCc1ccccc1F (configuration not stated)
The activation of the first is lower: 1.09% for the first, 1.45% for the second.

Compared with Cc1ccc(C)n1-c1ccc(C(=O)NCC(c2ccco2)N(C)C)cc1 (configuration not stated), Cc1ccc(C(=O)NCc2nc3nc(C)cc(C)n3n2)cc1 is lower in activation: 0.754% for the first, 0.459% for the second.

First: CC(C)Cn1c(=O)c2c(nc3n2CCCN3c2ccc(Br)cc2)n(C)c1=O
Second: CCOCCn1c(=O)c2c(nc3n2CCCN3c2ccc(Br)cc2)n(C)c1=O
The activation of the first is lower: -0.288% for the first, 0.326% for the second.

Going from CCOC(=O)c1c(NC(=O)C(C)Sc2nnc(CNC(=O)COc3ccccc3)n2-c2cccc(Cl)c2)sc2c1CCC2 (configuration not stated) to CCOC(=O)c1c(NC(=O)COC(=O)C(C)c2c(F)c(F)cc(F)c2F)sc2c1CCCC2 (configuration not stated), the activation rises from -0.72% to 1.7%.

Compared with Cn1ncc2c(Nc3cccc(S(=O)(=O)Nc4cccc(C(F)(F)F)c4)c3)ncnc21, Cc1[nH]nc(Nc2cccc(C(F)(F)F)c2)c1[N+](=O)[O-] is higher in activation: -0.0154% for the first, 0.158% for the second.

Compared with COc1ccc(C(C)(C)C)cc1NC(=O)c1ccc2c(c1)NC(=O)C(C)S2 (configuration not stated), COc1ccc(/C=C\C(=O)NCCc2cc3ccc(C)c(C)c3[nH]c2=O)cc1OC is higher in activation: -1.1% for the first, -0.187% for the second.

First: COc1cc2ccccc2cc1C(=O)Nc1ccc2c3c(cccc13)CC2
Second: CCOc1ccc(C(=O)Nc2ccc3c4c(cccc24)CC3)cc1
The activation of the first is higher: 1.02% for the first, 0.563% for the second.

Going from O=C1CCC(CCNCCOc2ccc(F)cc2)N1CCc1ccccc1 (configuration not stated) to CCCCC(=O)Nc1ccc(C(=O)N2CCN(c3ccccc3F)CC2)cc1, the activation rises from -0.404% to 1.25%.

Compared with CCOC(=O)N1CCC(NC(=O)c2ccc(N3CC4CC(C3)c3cccc(=O)n3C4)c(NC(=O)c3ccc(OC)cc3)c2)CC1 (configuration not stated), Cc1ccc(C(=O)COC(=O)c2ccc3nc(-c4ccccc4)c(-c4ccccc4)nc3c2)cc1 is higher in activation: -1.15% for the first, -0.519% for the second.

Going from CCOc1ccc(S(=O)(=O)c2c[nH]c3cc(OC)c(OC)cc3c2=O)cc1 to COc1ccc(-c2csc3ncc(C(=O)N(C)C(C)C)c(=O)n23)cc1, the activation rises from 0.157% to 1.24%.

Going from CN1C(=O)c2ccc(NC(=O)CCn3c(=O)oc4ccccc43)cc2C1=O to CCN(CC)CCN1C(=O)C(=O)/C(=C(\O)c2ccc(Cl)cc2)C1c1ccc([N+](=O)[O-])cc1 (configuration not stated), the activation rises from -1.74% to -0.703%.

Going from Cc1cccc(CNc2nc3nc(C)cc(C)n3n2)c1 to CCc1nnc(NC(=O)CSc2nc(C)cc(C)n2)s1, the activation falls from -0.819% to -1.16%.

Compared with NS(=O)(=O)c1cccc(S(=O)(=O)c2ccc(Br)cc2)c1, Brc1ccc(-c2cc(-c3ccccc3)c3cc(Br)ccc3n2)cc1 is lower in activation: 1.39% for the first, 1.18% for the second.

First: CCCCCC(=O)N/N=C(\C)c1ccc(O)cc1
Second: Nc1nnnn1/N=C\c1ccc(O)c(O)c1
The activation of the first is lower: -1.26% for the first, 0.149% for the second.

For COc1cc(/C=N/n2nnnc2N)ccc1OCCC(C)C, the activation was 1.35%.

With CC(=O)c1cccc(-c2nc(Nc3ccc(Oc4ccccc4)cc3)c3ncn(-c4ccsc4)c3n2)c1 the activation was 5.34% (active).
CCOC(=O)Cc1coc(NC(=O)c2ccc(Cl)cc2)n1 was tested, and the activation was 5.28% (active).
O=C(c1cc([N+](=O)[O-])ccc1NC1CCCCC1)N1CCOCC1 was tested, and the activation was 9.09% (active).
CC(=O)Cn1c(=O)c2c(nc3n2CCCN3c2ccc(Br)cc2)n(C)c1=O was tested, and the activation was 5.99% (active).
O=C(C(Cc1ccccc1)N1C(=O)C2C3c4ccccc4C(c4ccccc43)C2C1=O)N1CCOCC1 (configuration not stated) was tested, and the activation was 6.8% (active).
For O=[N+]([O-])c1ccc2ncnc(Nc3cccc(C(F)(F)F)c3)c2c1, the activation was 5.31% (active).
For COc1cc(OC)cc(C(=O)Nc2ccc3c4c(cccc24)CC3)c1, the activation was 16.6% (active).
O=C1CCC(CCNCCOc2ccccc2)N1CCc1ccccc1 (configuration not stated) was tested, and the activation was 8.35% (active).
For Cc1ccc(NC(=O)CCn2c(=O)oc3ccccc32)cc1Cl, the activation was 10.6% (active).
Cc1ccc(S(=O)(=O)NCc2nc3nc(C)cc(C)n3n2)cc1 was tested, and the activation was 10.6% (active).
In the case of CCCCCC(=O)N/N=C(/C)c1ccc(O)cc1O, the activation is reported as 7.91% (active).
COc1ccc(OC)c(/C=N/n2nnnc2N)c1 was tested, and the activation was 8.6% (active).
